Laboratory results: the supplement of paper PMC6555819

What was measured:
Assay in all cases: PBM binding z-score (relative to random genomic background probes); higher = stronger binding; sequences stand for … in GC…GCGATTGACAGCGTAGAATGAAGG
[1] = test system: FXR:RXRa (NR concentration 270 nM, RXRa partner concentration 90 nM)
Procedure, shortened: (§1)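 The probes on custom Agilent 4×180K protein-binding microarrays were double-stranded, with 34-nt variable regions bearing direct-repeat seeds, single-nucleotide variants, half-site ablations and random human genomic background sequences. Incubation lasted 1 h with ligand-free nuclear receptor dimers in PBS pH 7.4, 2% milk, 0.02% Triton X-100, 1 mM DTT, 0.2 mg/mL BSA and 0.4 mg/ml salmon testes DNA. Antibodies against each partner (one per run) detected bound dimers, and fluorescence scans were regression-normalized. Binding z-scores take the random background probes as reference.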

[2] = test system: LXRa:RXRa (NR concentration 270 nM, RXRa partner concentration 90 nM)
Procedure, shortened: as §1

[3] = test system: LXRa homodimer (NR concentration 270 nM)
Procedure, shortened: as §1

[4] = test system: LXRb:RXRa (NR concentration 270 nM, RXRa partner concentration 90 nM)
Procedure, shortened: as §1

[5] = test system: LXRb homodimer (NR concentration 270 nM)
Procedure, shortened: as §1

[6] = test system: PPARa:RXRa (NR concentration 270 nM, RXRa partner concentration 90 nM)
Procedure, shortened: as §1

[7] = test system: PPARg:RXRa (NR concentration 180 nM, RXRa partner concentration 90 nM)
Procedure, shortened: as §1

[8] = test system: PPARg:RXRa 270nM:90nM, anti-RXR (NR concentration 270 nM, RXRa partner concentration 90 nM)
Procedure, shortened: as §1

[9] = test system: PPARg:RXRa 30nM:10nM, anti-RXR (NR concentration 30 nM, RXRa partner concentration 10 nM)
Procedure, shortened: as §1

[10] = test system: PPARg:RXRa 90nM:30nM, anti-RXR (NR concentration 90 nM, RXRa partner concentration 30 nM)
Procedure, shortened: as §1

[11] = test system: PPARg:RXRa DBDmut IVT, anti-RXR (DBD mutation: RXRa K156A/R161A, NR concentration 270 nM, RXRa partner concentration 90 nM)
Procedure, shortened: as §1

[12] = test system: PPARg:RXRa IVT, anti-PPARg (NR concentration 270 nM, RXRa partner concentration 90 nM)
Procedure, shortened: as §1

[13] = test system: PPARg DBDmut:RXRa IVT, anti-PPARg (DBD mutation: PPARg1 K132A/R137A, NR concentration 270 nM, RXRa partner concentration 90 nM)
Procedure, shortened: as §1

[14] = test system: PPARg DBDmut IVT, anti-PPARg (DBD mutation: PPARg1 K132A/R137A, NR concentration 270 nM)
Procedure, shortened: as §1

[15] = test system: PPARg homodimer (NR concentration 180 nM)
Procedure, shortened: as §1

[16] = test system: PXR:RXRa (NR concentration 270 nM, RXRa partner concentration 90 nM)
Procedure, shortened: as §1

[17] = test system: PXR homodimer (NR concentration 270 nM)
Procedure, shortened: as §1

[18] = test system: RARa:RXR (NR concentration 270 nM, RXRa partner concentration 90 nM)
Procedure, shortened: as §1

[19] = test system: RARa homodimer (NR concentration 270 nM)
Procedure, shortened: as §1

[20] = test system: RARb:RXRa (NR concentration 270 nM, RXRa partner concentration 90 nM)
Procedure, shortened: as §1

| Sequence | PBM binding z-score [1] | PBM binding z-score [2] | PBM binding z-score [3] | PBM binding z-score [4] | PBM binding z-score [5] | PBM binding z-score [6] | PBM binding z-score [7] | PBM binding z-score [8] | PBM binding z-score [9] | PBM binding z-score [10] | PBM binding z-score [11] | PBM binding z-score [12] | PBM binding z-score [13] | PBM binding z-score [14] | PBM binding z-score [15] | PBM binding z-score [16] | PBM binding z-score [17] | PBM binding z-score [18] | PBM binding z-score [19] | PBM binding z-score [20] |
| --- | --- | --- | --- | --- | --- | --- | --- | --- | --- | --- | --- | --- | --- | --- | --- | --- | --- | --- | --- | --- |
| AGTTAAAGTTCACTAGGTAACGTAAGATTCAGCT | 4.84 | 4.91 | 3.45 | 2.98 | 1.1 | 4.57 | 6.24 | 5.79 | 2.62 | 4.52 | 2.6 | 4.69 | 1.44 | 1.19 | 2.19 | 3.54 | 2.11 | 2.66 | 1.6 | 4.51 |
| CTATCAAGGTGAACAAGGTCGTTGATTACTATTC | 1.16 | 1.14 | -0.163 | 1.54 | -0.39 | 2.47 | 1.53 | 1.51 | 0.103 | 0.808 | 3.58 | 3.69 | 0.759 | 0.594 | 0.866 | 2.7 | 2.19 | 2.38 | 0.109 | 2.22 |
| ATCGAAAGGTCGACGAGGTAAGTATACACCGTTT | 4.59 | 3.11 | -0.055 | 2.62 | 0.428 | 4.09 | 2.6 | 3 | 1 | 2.11 | 0.556 | 1.6 | 0.911 | 0.688 | 1.42 | 2.3 | 0.185 | 3.12 | 0.419 | 3.66 |
| TCGAGTAGGTTACCAATGGGGCATTCAACTTTCT | 0.374 | 1.64 | -0.293 | 1.55 | 0.172 | 1.67 | 0.652 | 1.67 | 1.26 | 1.67 | 3.18 | 3.11 | -0.0959 | -0.457 | 0.301 | 0.506 | -0.241 | 0.916 | -0.285 | 1.14 |
| CTACCAAGATGAACAAGGTCGTTGATTACTATTC | 0.828 | 0.783 | 0.9 | 1.49 | 0.267 | 1.09 | 0.228 | 0.135 | -0.0206 | 0.314 | 0.459 | 0.305 | 0.173 | 0.136 | 0.792 | 1.53 | 1.73 | 1.45 | 1.7 | 0.656 |
| CCAGACAGGTGAGAAGATAACTCAGCCTCGATTA | 0.0426 | 0.15 | -0.0638 | -0.14 | -0.471 | -0.179 | 0.576 | -0.087 | -0.116 | 0.155 | 0.896 | 0.216 | -0.0942 | -0.455 | 0.364 | 0.081 | 0.476 | 0.117 | 0.792 | 0.241 |
| CCTCGGAGGACAGAAGGTCAGACCTGTCCGCTTT | 1.44 | 1.56 | 0.0539 | 1.3 | -0.489 | 1.9 | 0.19 | 0.86 | -0.764 | 0.0778 | 0.156 | 0.0592 | -1.1 | -2.09 | 1.39 | 1.69 | -0.272 | 2.2 | -0.193 | 3.22 |
| TAGCCTACGTCATGCGGGCCAGTATAGTGTCGGC | -0.993 | -0.942 | -0.548 | -1.15 | -0.753 | -0.592 | 0.156 | -0.778 | -0.767 | -0.769 | -0.258 | -0.361 | -0.565 | -0.82 | -1.11 | -0.921 | -1.11 | -0.886 | -1.36 | -0.527 |
| ATATATAGGTTAAGGGTCATTCAGGTTGGTTCGC | 5.73 | 5.29 | 4.07 | 4.88 | 1.86 | 6.8 | 11.9 | 9.9 | 10.7 | 11.7 | 7.29 | 7.49 | 2.46 | 2.9 | 4.36 | 5.67 | 3.53 | 6.57 | 3.52 | 3.92 |
| GCTAGCGGGCCATTTGGGTCACTCAATGACGGGC | -0.0868 | -0.0931 | -0.975 | -0.141 | -0.972 | 1.26 | 0.395 | 0.262 | -0.653 | -0.112 | 1.3 | 1.48 | -0.871 | -1.28 | -0.0904 | 0.246 | -0.44 | 0.906 | -1.07 | 1.26 |
| CCAGACAGGTCAAAGGTAACTCAGTCTGGTACGC | 6.4 | 4.97 | 0.903 | 4.17 | 0.453 | 5.83 | 7.89 | 7.43 | 6.13 | 8.02 | 3.48 | 3.96 | -0.0161 | 0.672 | 2.75 | 4.5 | 0.483 | 6.08 | 0.857 | 4.52 |
| CCTTACGGGTCACGAGGTTATTGCACGACGAGCG | 6.84 | 4.54 | 0.946 | 4.15 | 0.296 | 6.08 | 7.34 | 6.45 | 3.32 | 5.41 | 4.41 | 5.61 | 1.02 | 0.757 | 3.66 | 4.88 | 0.56 | 6.61 | 1.28 | 4.57 |
| GCGACTGGGGCATCAGCAGGTTACCATGACTTAA | -0.337 | -0.256 | -0.454 | 0.309 | -1.08 | 0.903 | 0.918 | 0.462 | -0.743 | -0.0721 | 3.94 | 2.97 | -0.844 | -0.497 | -0.0201 | -0.489 | -0.454 | -0.00016 | -0.803 | 0.805 |
| CCAGACAGGTGAAAGGCAACTCAGTCTGGTACGC | -0.102 | 0.0112 | -0.327 | 0.0509 | -0.597 | 1.7 | 2.49 | 3.2 | 1.12 | 2.8 | 0.767 | 1.08 | 0.0608 | -0.556 | 0.466 | -0.0216 | -0.296 | 0.0824 | 0.0834 | 0.639 |
| ACTATTAGTTGAGACGAGGTCAACCGATAGGTTG | 3.42 | 3.7 | 2.01 | 3.53 | 0.73 | 4.15 | 1.97 | 2.35 | 0.821 | 1.85 | 0.226 | 2.11 | 0.554 | 1.21 | 2.65 | 5.3 | 2.57 | 4.97 | 1.07 | 3.52 |
